{
  "source": "PubChem BioAssay",
  "key": {"[1]": {"test": "LFS_MB_P medulloblastoma growth inhibition, cell-based, chromothripsis tumors, cisplatin or BGB combos (AID 1671449);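 note: cells exposed for 96 hours; 0% = vehicle DMSO and 100% = killing by high DMSO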", "conditions": "LFS_MB_P medulloblastoma cells"}, "[2]": {"test": "HDN33 neuroblastoma growth inhibition, cell-based, chromothripsis tumors, cisplatin or BGB combos (AID 1671450);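 note: cells exposed to compound for four days; 0% = vehicle DMSO and 100% = cell killing by high DMSO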", "conditions": "HDN33 neuroblastoma cells, stronger effect = higher value"}, "[3]": {"test": "ICB984 medulloblastoma cell growth inhibition, synergistic combos for chromothripsis tumors, cisplatin or BGB combos (AID 1671451; call rule not given here;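 note: cells exposed for 96 hours before readout; 0% = vehicle DMSO and 100% = killing by high DMSO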)", "conditions": "ICB984 medulloblastoma cells, drug combinations, stronger effect = higher value"}, "[4]": {"test": "LFS_MB_1R medulloblastoma cell growth inhibition, synergistic combos for chromothripsis tumors, cisplatin or BGB combos (AID 1671452);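 note: cells exposed for 96 hours before readout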", "conditions": "LFS_MB_1R medulloblastoma cells, stronger effect = higher value"}, "[5]": {"test": "HTB85 osteosarcoma cell growth inhibition, synergistic combos for chromothripsis tumors, BGB or cisplatin IC20 combos (AID 1671453);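 note: cells exposed for 96 hours before readout; 0% = vehicle DMSO and 100% = high DMSO killing control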", "conditions": "HTB85 osteosarcoma cells, drug combinations, stronger effect = higher value"}, "[6]": {"test": "CRL2098 osteosarcoma cell growth inhibition, synergistic combos for chromothripsis tumors, BGB or cisplatin IC20 combos (AID 1671454);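 note: cells exposed for 96 h before readout; 0% = vehicle DMSO and 100% = killing by high DMSO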", "conditions": "CRL2098 osteosarcoma cells, drug combinations, stronger effect = higher value"}, "[7]": {"test": "HD-MB03 medulloblastoma cell growth inhibition, synergistic combos for chromothripsis tumors, BGB or cisplatin IC20 combos (AID 1671455; in the data active = inhibition above about 83%;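 note: 0% = vehicle DMSO and 100% = high DMSO as cytotoxic control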)", "conditions": "HD-MB03 medulloblastoma cells, stronger effect = higher value"}, "[8]": {"test": "UWB1.289 ovarian carcinoma cell growth inhibition, synergistic combos for chromothripsis tumors, BGB or cisplatin combos (AID 1671456);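 note: cells exposed to compound for four days; 0% = vehicle DMSO and 100% = killing by high DMSO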", "conditions": "UWB1.289 ovarian carcinoma cells, stronger effect = higher value"}, "[9]": {"test": "LFS_MB_2R medulloblastoma cell growth inhibition, synergistic combos for chromothripsis tumors, cisplatin combos (AID 1671457);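 note: cells exposed to compound for four days before readout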", "conditions": "LFS_MB_2R medulloblastoma cells, stronger effect = higher value"}, "[10]": {"test": "MDA-MB-436 breast carcinoma cell growth inhibition, synergistic combos for chromothripsis tumors, BGB or cisplatin combos (AID 1671458; call rule not given here;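 note: cells exposed for 96 hours; 0% = vehicle DMSO and 100% = killing by high DMSO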)", "conditions": "MDA-MB-436 breast carcinoma growth inhibition, drug combinations, stronger effect = higher value"}, "[11]": {"test": "UWB1.289_BRCA1 ovarian cancer growth, cell-based, BGB or cisplatin combinations (AID 1671459)", "conditions": "UWB1.289 BRCA1 ovarian carcinoma, drug combinations, stronger effect = higher value"}, "[12]": {"test": "human astrocyte viability loss, single and combined drugs, cytotoxicity control for chromothriptic childhood tumor combination screen, cell-based, BGB or cisplatin IC20 combos (AID 1671460);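 note: cells exposed to compounds for 96 hours before viability readout; 0% = vehicle and 100% = killing control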", "conditions": "Human astrocytes, drug combinations, stronger effect = higher value"}, "[13]": {"test": "growth inhibition of BT084 medulloblastoma cells, cell-based, ICGC_MB145, cisplatin and BGB IC40 combos (AID 1671461);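 note: cells exposed to drugs for 96 hours; 0% = vehicle DMSO and 100% = high DMSO full killing control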", "conditions": "drug combinations, stronger effect = higher value"}, "[14]": {"test": "growth inhibition of RCMB18 medulloblastoma cells, cell-based, cisplatin and BGB IC40 combos (AID 1671462);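 note: cells exposed to compound for four days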", "conditions": "stronger effect = higher value"}, "[15]": {"test": "growth inhibition of CRL1545 osteosarcoma cells, cell-based, cisplatin and BGB IC20 combos (AID 1671464);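 note: cells exposed to compound for 96 hours before readout; 0% = vehicle DMSO and 100% = high DMSO killing control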", "conditions": "stronger effect = higher value"}, "[16]": {"conditions": "measured here: combination with BGB IC40, at 0.05 µM"}, "[17]": {"conditions": "measured here: with BGB IC20 combination, at 0.5 µM"}, "[18]": {"conditions": "measured here: with cisplatin IC20 combination, at 0.5 µM"}, "[19]": {"conditions": "measured here: combination with cisplatin, at 0.5 µM"}, "[20]": {"conditions": "measured here: combination with cisplatin, at 5 µM"}},
  "note": "Active and inactive are the calls of the source. Cut-off read from the data, not from the text of the source, unless noted: active = inhibition above about 80%; inactive = the rest.",
  "data": [
    {"compound": "CC1OC(CC(=O)O)CC2=C1C(=O)c1c(O)cccc1C2=O", "note": "(stereo not drawn)", "values": [
      {"measurement": "inhibition", "setting": "[1]; at 0.5 µM, stronger effect = higher value", "value": "13.6% (inactive)"},
      {"measurement": "inhibition", "setting": "[1]; measured here: combination with BGB IC20, at 0.005 µM", "value": -20.4, "unit": "%"},
      {"measurement": "inhibition", "setting": "[1]; measured here: combination with BGB IC40, at 0.005 µM", "value": -16.6, "unit": "%"},
      {"measurement": "inhibition", "setting": "[1]; [16]", "value": 120, "unit": "%"},
      {"measurement": "inhibition", "setting": "[1]; measured here: combination with cisplatin, at 0.5 µM, stronger effect = higher value", "value": 28.7, "unit": "%"},
      {"measurement": "inhibition", "setting": "[1]; measured here: combination with cisplatin, at 5 µM, stronger effect = higher value", "value": 128, "unit": "%"},
      {"measurement": "inhibition", "setting": "[2]; BGB combo, at 5 µM", "value": 100, "unit": "%"},
      {"measurement": "inhibition", "setting": "[2]; at 0.5 µM", "value": "99.9% (active)"},
      {"measurement": "inhibition", "setting": "[2]; cisplatin combo, at 5 µM", "value": 99.9, "unit": "%"},
      {"measurement": "inhibition", "setting": "[2]; [17]", "value": 99.9, "unit": "%"},
      {"measurement": "inhibition", "setting": "[2]; [18]", "value": 99.9, "unit": "%"},
      {"measurement": "inhibition", "setting": "[2]; single agent, at 5 µM", "value": 99.9, "unit": "%"},
      {"measurement": "inhibition", "setting": "[3]; BGB IC20 combo, at 0.005 µM", "value": 101, "unit": "%"},
      {"measurement": "inhibition", "setting": "[3]; BGB IC40 combo, at 0.005 µM", "value": 102, "unit": "%"},
      {"measurement": "inhibition", "setting": "[3]; BGB IC40 combo, at 0.05 µM", "value": 102, "unit": "%"},
      {"measurement": "inhibition", "setting": "[3]; at 0.5 µM", "value": "0.28% (inactive)"},
      {"measurement": "inhibition", "setting": "[3]; cisplatin combo, at 0.05 µM", "value": 102, "unit": "%"},
      {"measurement": "inhibition", "setting": "[3]; cisplatin combo, at 0.5 µM", "value": 10.8, "unit": "%"},
      {"measurement": "inhibition", "setting": "[3]; cisplatin combo, at 5 µM", "value": 102, "unit": "%"},
      {"measurement": "inhibition", "setting": "[3]; measured here: 5 uM single agent, at 5 µM", "value": 98.7, "unit": "%"},
      {"measurement": "inhibition", "setting": "[4]; at 0.5 µM", "value": "106% (active)"},
      {"measurement": "inhibition", "setting": "[4]; [16]", "value": 101, "unit": "%"},
      {"measurement": "inhibition", "setting": "[4]; [19]", "value": 111, "unit": "%"},
      {"measurement": "inhibition", "setting": "[4]; [20]", "value": 106, "unit": "%"},
      {"measurement": "inhibition", "setting": "[5]; at 0.5 µM", "value": "99.9% (active)"},
      {"measurement": "inhibition", "setting": "[5]; measured here: with BGB IC20, at 0.5 µM", "value": 100, "unit": "%"},
      {"measurement": "inhibition", "setting": "[5]; measured here: with BGB IC20, at 5 µM", "value": 100, "unit": "%"},
      {"measurement": "inhibition", "setting": "[5]; measured here: with cisplatin IC20, at 0.5 µM", "value": 99.9, "unit": "%"},
      {"measurement": "inhibition", "setting": "[5]; measured here: with cisplatin IC20, at 5 µM", "value": 99.7, "unit": "%"},
      {"measurement": "inhibition", "setting": "[5]; single agent, at 5 µM", "value": 99.7, "unit": "%"},
      {"measurement": "inhibition", "setting": "[6]; at 0.5 µM", "value": "100% (active)"},
      {"measurement": "inhibition", "setting": "[6]; measured here: combination with BGB at IC20, at 0.5 µM", "value": 100, "unit": "%"},
      {"measurement": "inhibition", "setting": "[6]; measured here: combination with cisplatin at IC20, at 0.5 µM", "value": 100, "unit": "%"},
      {"measurement": "inhibition", "setting": "[7]; at 0.5 µM", "value": "99.8% (active)"},
      {"measurement": "inhibition", "setting": "[7]; measured here: combo with BGB at IC20, at 0.5 µM", "value": 99.9, "unit": "%"},
      {"measurement": "inhibition", "setting": "[7]; measured here: combo with cisplatin at IC20, at 0.5 µM", "value": 99.8, "unit": "%"},
      {"measurement": "inhibition", "setting": "[8]; at 0.5 µM", "value": "102% (active)"},
      {"measurement": "inhibition", "setting": "[8]; measured here: inhibition with BGB combination, at 0.05 µM", "value": 65.9, "unit": "%"},
      {"measurement": "inhibition", "setting": "[8]; measured here: inhibition with cisplatin combination, at 0.05 µM", "value": 91.2, "unit": "%"},
      {"measurement": "inhibition", "setting": "[9]; at 0.5 µM", "value": "106% (active)"},
      {"measurement": "inhibition", "setting": "[9]; [19]", "value": 105, "unit": "%"},
      {"measurement": "inhibition", "setting": "[9]; [20]", "value": 105, "unit": "%"},
      {"measurement": "inhibition", "setting": "[10]; at 0.5 µM", "value": "102% (active)"},
      {"measurement": "inhibition", "setting": "[10]; measured here: BGB combination, at 0.5 µM", "value": 103, "unit": "%"},
      {"measurement": "inhibition", "setting": "[10]; measured here: BGB combination, at 5 µM", "value": 103, "unit": "%"},
      {"measurement": "inhibition", "setting": "[10]; measured here: cisplatin combination, at 0.5 µM", "value": 101, "unit": "%"},
      {"measurement": "inhibition", "setting": "[10]; measured here: cisplatin combination, at 5 µM", "value": 109, "unit": "%"},
      {"measurement": "inhibition", "setting": "[11]; BGB combination, concentration series, at 5 µM", "value": 121, "unit": "%"},
      {"measurement": "inhibition", "setting": "[11]; at 0.5 µM", "value": "111% (active)"},
      {"measurement": "inhibition", "setting": "[11]; cisplatin combination, concentration series, at 5 µM", "value": 132, "unit": "%"},
      {"measurement": "inhibition", "setting": "[12]; at 0.5 µM", "value": "102% (active)"},
      {"measurement": "inhibition", "setting": "[12]; measured here: combo with BGB IC20, at 0.5 µM", "value": 105, "unit": "%"},
      {"measurement": "inhibition", "setting": "[12]; measured here: combo with cisplatin IC20, at 0.5 µM", "value": 101, "unit": "%"},
      {"measurement": "inhibition", "setting": "[13]; at 0.5 µM", "value": "106% (active)"},
      {"measurement": "inhibition", "setting": "[13]; cisplatin combination, at 0.5 µM", "value": 108, "unit": "%"},
      {"measurement": "inhibition", "setting": "[13]; cisplatin combination, at 5 µM", "value": 110, "unit": "%"},
      {"measurement": "inhibition", "setting": "[13]; measured here: BGB IC40 combination 0.05 uM, at 0.05 µM", "value": 67.7, "unit": "%"},
      {"measurement": "inhibition", "setting": "[13]; single agent, at 5 µM", "value": 107, "unit": "%"},
      {"measurement": "inhibition", "setting": "[14]; at 0.5 µM", "value": "99.3% (active)"},
      {"measurement": "inhibition", "setting": "[14]; cisplatin combo, at 5 µM", "value": 103, "unit": "%"},
      {"measurement": "inhibition", "setting": "[14]; measured here: BGB IC40 combination, at 0.05 µM", "value": 97.5, "unit": "%"},
      {"measurement": "inhibition", "setting": "[14]; [19]", "value": 102, "unit": "%"},
      {"measurement": "inhibition", "setting": "[14]; single agent, at 5 µM", "value": 101, "unit": "%"},
      {"measurement": "inhibition", "setting": "[15]; at 0.5 µM", "value": "99.9% (active)"},
      {"measurement": "inhibition", "setting": "[15]; [17]", "value": 99.9, "unit": "%"},
      {"measurement": "inhibition", "setting": "[15]; [18]", "value": 99.9, "unit": "%"},
      {"measurement": "inhibition", "setting": "[15]; single agent, at 0.05 µM", "value": 99.9, "unit": "%"},
      {"measurement": "inhibition", "setting": "[15]; single agent, at 5 µM", "value": 99.9, "unit": "%"}
    ]}
  ]
}
